From PubChem BioAssay
BCR signal inh: chronic active BCR signaling inhibition | ABC-DLBCL IkBa-CBG/CBR reporter, luminescence ratio, 4 h | Potency, µM (doses to about 46.1 µM), for the others: at the highest dose activity change, negative = inhibition, usual class: inhibitors | 340,000 tested, 0.05% active; active means well fitted inhibition curve with a large enough effect in the signal ratio, with a control signal flat, not every such curve was filed as active; inconclusive means small, poorly fitted or top-dose-only effect, or effect the other way, or a change in a side signal; the % refers to the signal ratio;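 further: potency means the concentration at half of the fitted maximal effect; plate controls were basal doxycycline-induced cells for no effect and cells given 10 µM MG132 for full effect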
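Cell line TMD8 (human ABC DLBCL), stably expressing tet-inducible CBG68-IkBa fusion and CBR; IMDM/0.5% FBS; cpd up to 46 uM; dox induction, 4 h, 37C/5% CO2; dual luminescence; green/red ratio; MG132 control.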
RXFP1 ag: RXFP1 (human) receptor agonism. Potency, µM (titrated, usually from 57.5 µM), without a hit: top-dose activation, hits mostly activators. AID 2676. 370,000 tested, 0.3% active. HEK293T-RXFP1 cAMP TR-FRET, 30 min; response scale: percent of porcine relaxin response, buffer zero; further: potency means the concentration at half of the fitted maximal effect; nearly all actives have a fitted effect of over 60% in size
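Agonist response is measured as cAMP accumulation in an RXFP1-transfected HEK293T line under PDE4 inhibition. Values are scaled between buffer-only and 29 nM porcine relaxin, and EC50s come from standard Hill equation fits.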
B2AR arrestin: beta2AR (human) beta-arrestin recruitment activity; beta-arrestin recruitment to beta2AR, cell-based reporter; Potency, µM (highest dose often 46.1 µM), without a hit: at the top dose activation, hits mostly activators; 330,000 tested, 0.02% active;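 further: potency means the concentration at half of the fitted maximal effect; 0% = DMSO controls and full agonism = EC100 isoproterenol or metaproterenol; nearly all actives have a fitted effect of over 65% in size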
Target sequence (P07550 whole entry, looked up): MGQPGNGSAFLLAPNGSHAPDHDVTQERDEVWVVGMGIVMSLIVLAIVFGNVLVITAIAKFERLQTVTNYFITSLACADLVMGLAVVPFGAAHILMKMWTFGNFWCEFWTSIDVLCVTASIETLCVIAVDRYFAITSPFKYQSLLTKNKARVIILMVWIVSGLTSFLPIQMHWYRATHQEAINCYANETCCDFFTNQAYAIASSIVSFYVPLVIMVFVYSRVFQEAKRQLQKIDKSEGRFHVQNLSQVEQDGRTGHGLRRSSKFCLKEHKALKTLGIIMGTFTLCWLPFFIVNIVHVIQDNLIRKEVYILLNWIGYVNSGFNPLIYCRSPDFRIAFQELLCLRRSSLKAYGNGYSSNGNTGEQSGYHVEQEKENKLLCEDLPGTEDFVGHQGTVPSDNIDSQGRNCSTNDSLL
RXFP1 antag: RXFP1 (human) relaxin receptor antagonism; Q9HBX9; HEK293-RXFP1, relaxin-stimulated cAMP HTRF, 30 min; active compounds read low; activity change, negative = inhibition, % at 57.5 µM; 350,000 tested, 0.59% active;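 active means activity change of -60% or lower, but not beyond a set lower limit; inconclusive means change between -60% and -40%, or beyond the set limit; inactive means change above -40%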
Active calls of the source: *; [ ] = dose if it differs, or a comment. Sampled rows, rich in hits. Any-hit rate of the full collection: about 0.59%. Unless noted, the call rests on the fitted dose curve; in most records, active means well fitted activation curve with a large enough effect; inconclusive means small, poorly fitted or top-dose-only effect; inactive means flat fitted curve, though single readings scatter. Unless noted, on the % scale 0 is the no-effect control and ±100 the full control effect.

`Clc1ccc(Cl)c(OCCCCNCc2ccccc2)c1` gave BCR signal inh -3%, RXFP1 ag 3%, B2AR arrestin 0% and RXFP1 antag -1.
Screening Cc1ccc(-n2[nH]c(C)c(/C=N/Nc3ccc([N+](=O)[O-])cc3[N+](=O)[O-])c2=O)cc1 returned BCR signal inh 14%, RXFP1 ag -1%, B2AR arrestin 0% and RXFP1 antag -74*.
COc1ccc(C(CNC(=O)c2oc3ccc(C)cc3c2C)N2CCOCC2)cc1 (stereo not given) was read as RXFP1 ag 4% and RXFP1 antag -9.
For O/N=C1/CC/C(=N\O)c2nn(-c3ccccc3)nc21 the results were BCR signal inh 5.8µM*, RXFP1 ag 1%, B2AR arrestin 0% and RXFP1 antag -1.
`COc1cccc(N(C)C(=S)Oc2ccc3c(c2)CCCC3)n1` gave RXFP1 antag -65*.
Screening O=C(NCc1ccccc1F)C1CCCN(C(=O)N2CCOc3ccccc32)C1 (stereo not given) returned RXFP1 ag 3% and RXFP1 antag -13.
For Cc1cccc(N=C2NC(=O)/C(=C/C=C/c3ccco3)S2)c1 the results were BCR signal inh 3%, RXFP1 ag 0%, B2AR arrestin -1% and RXFP1 antag -73*.
For CCN(CC)CCNC(=O)c1c(C)n(-c2ccccc2)c2cc(Br)c(OC)cc12 the results were BCR signal inh inconclusive, RXFP1 ag -2%, B2AR arrestin -1% and RXFP1 antag -78*.
`Cc1ccc(-c2cn(-c3ccccc3)c(=S)[nH]2)cc1C` gave BCR signal inh inconclusive, RXFP1 ag -1%, B2AR arrestin 1% and RXFP1 antag -77*.
COc1ccc(-c2ccc3nnc(SCC(N)=O)n3n2)cc1 was read as BCR signal inh 10%, RXFP1 ag 18%, B2AR arrestin 0% and RXFP1 antag -17.
`COc1ccc(C(=O)Nc2nc3ccccc3s2)cc1` gave BCR signal inh inconclusive, RXFP1 ag 2%, B2AR arrestin 0% and RXFP1 antag -66*.
For COC(=O)N/N=C/c1cccc(OCCSc2ccc(Cl)cc2)c1 the results were BCR signal inh inconclusive, RXFP1 ag 2%, B2AR arrestin -1% and RXFP1 antag -62*.
For COC(=O)[C@@H]1[C@@H](C#N)C2(c3ccccc3-c3ccccc32)N(c2ccc(Cl)cc2)N1C#N the results were BCR signal inh inconclusive, RXFP1 ag 0%, B2AR arrestin 0% and RXFP1 antag -73*.
For CCOC(=O)c1ccc(OCC2c3cc(OC)c(OC)cc3CCN2C(=O)Cc2ccc(OC)c(OC)c2)cc1 (stereo not given) the results were BCR signal inh -11% and RXFP1 ag 5%.
`O=C(O)CCn1cnc2onc(-c3ccccc3Cl)c2c1=O` gave RXFP1 ag 1%.
For COC(=O)c1ccc(NC(C)=O)cc1OC the results were RXFP1 antag -11.
COc1cc2c(cc1OC)-c1cc(NC3CCCC3)nc(=O)n1CC2 was read as BCR signal inh 16µM*, RXFP1 ag 0%, B2AR arrestin 0% and RXFP1 antag 1.
For C=CCNC(=O)/C(C#N)=C/c1ccc(OS(=O)(=O)c2ccc(C)cc2)c(OC)c1 the results were BCR signal inh inconclusive, RXFP1 ag 3%, B2AR arrestin -1% and RXFP1 antag -61*.
For CNCC(=O)Nc1ccc(Cl)c(C(F)(F)F)c1 the results were BCR signal inh inconclusive, RXFP1 ag 3%, B2AR arrestin 0% and RXFP1 antag -1.
Screening CCOc1cc(/C=N\NC(=O)OC(C)(C)C)ccc1OC(=O)c1ccco1 returned BCR signal inh inconclusive, RXFP1 ag -1%, B2AR arrestin -1% and RXFP1 antag -22.
Screening Cn1cc(S(=O)(=O)N2CCc3ccccc32)cc1C(=O)Nc1ccc(C(F)(F)F)cc1 returned RXFP1 ag 5% and RXFP1 antag -1.
For COCCNC(=S)N/N=C(\C)CCc1ccc2c(c1)OCO2 the results were BCR signal inh 20µM*, RXFP1 ag 0%, B2AR arrestin inconclusive and RXFP1 antag -5.
